Data on 11 molecules can be found in PubChem BioAssay.

For part of these data: Measured potencies and affinities stand elsewhere. Activity calls are given as the source filed them. Unless noted, no stated cut-off is given here; in the data, active means inhibition above about 80%; inactive means the rest.

Test [1] in a line: rescue of polyQ-huntingtin neuronal dysfunction in worms, whole organism, C. elegans mechanosensory neurons, N-terminal huntingtin (AID 1599). As to conditions: touch response, stronger effect = higher value.
Test [2] can be described thus: inhibitors of polyQ protein aggregation (AID 1604). The settings on record: polyglutamine-induced protein aggregation inhibition assay; stronger effect = higher value; tested at 2.5 µM.
A short description of test [3]: enhancers of glutamate uptake in motor neurons, MN-1 cell line (AID 1612).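 Further: tested at 1 µM final; 0% = mean of DMSO vehicle wells on each plate; positive means more glutamate uptake than control and negative means less.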 The settings on record: MN-1 motor neuron cells, stronger effect = higher value.
Test [4] is described as follows: reducers of polyQ inclusions in PC12 cells, cell-based, NGF-treated PC12, GFPQ80 (AID 1614).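 Further: lower means fewer inclusions and 0 means no inclusions at all.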 The settings on record: PC12 NGF-treated GFP-polyQ80 inclusion reduction.
Test [5] in a line: suppressors of polyglutamine aggregation in yeast, 75Q-TubH (AID 1616). As to conditions: S. cerevisiae 75Q-TubH polyglutamine aggregation suppression; stronger effect = higher value.
In test [6] the target is Mitogen-activated protein kinase 7 (Homo sapiens) (UniProt Q13164). Description: ERK5 transactivation activators in reporter cells, primary screen, cell-based, HTS (AID 1508626;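 active means luciferase signal above three times the same-plate solvent-only control wells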;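 further: luciferase driven by Gal4-ERK5 fusion binding five Gal4 sites before minimal TATA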). As to conditions: HeLa Gal4-ERK5 transactivation, 18 h, at 5 µM, stronger effect = higher value.
Test [7] in a line: LFS_MB_P medulloblastoma growth inhibition, cell-based, chromothripsis tumors, cisplatin or BGB combos (AID 1671449).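 Further: cells exposed for 96 hours; 0% = vehicle DMSO and 100% = killing by high DMSO.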 The settings on record: LFS_MB_P medulloblastoma cells.
Test [8] in a line: HDN33 neuroblastoma growth inhibition, cell-based, chromothripsis tumors, cisplatin or BGB combos (AID 1671450).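 Further: cells exposed to compound for four days; 0% = vehicle DMSO and 100% = cell killing by high DMSO.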 The settings on record: HDN33 neuroblastoma cells, stronger effect = higher value.
The nature of test [9]: ICB984 medulloblastoma cell growth inhibition, synergistic combos for chromothripsis tumors, cisplatin or BGB combos (AID 1671451; call rule not given here;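 further: cells exposed for 96 hours before readout; 0% = vehicle DMSO and 100% = killing by high DMSO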). As to conditions: ICB984 medulloblastoma cells, drug combinations, stronger effect = higher value.
The nature of test [10]: LFS_MB_1R medulloblastoma cell growth inhibition, synergistic combos for chromothripsis tumors, cisplatin or BGB combos (AID 1671452).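 Further: cells exposed for 96 hours before readout.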 The settings on record: LFS_MB_1R medulloblastoma cells, stronger effect = higher value.
Test [11] in a line: HTB85 osteosarcoma cell growth inhibition, synergistic combos for chromothripsis tumors, BGB or cisplatin IC20 combos (AID 1671453).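 Further: cells exposed for 96 hours before readout; 0% = vehicle DMSO and 100% = high DMSO killing control.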 As to conditions: HTB85 osteosarcoma cells, drug combinations, stronger effect = higher value.
Test [12] in a line: CRL2098 osteosarcoma cell growth inhibition, synergistic combos for chromothripsis tumors, BGB or cisplatin IC20 combos (AID 1671454).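 Further: cells exposed for 96 h before readout; 0% = vehicle DMSO and 100% = killing by high DMSO.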 The settings on record: CRL2098 osteosarcoma cells, drug combinations, stronger effect = higher value.
Test [13] can be described thus: MDA-MB-436 breast carcinoma cell growth inhibition, synergistic combos for chromothripsis tumors, BGB or cisplatin combos (AID 1671458; call rule not given here;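 further: cells exposed for 96 hours; 0% = vehicle DMSO and 100% = killing by high DMSO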). As to conditions: MDA-MB-436 breast carcinoma growth inhibition, drug combinations, stronger effect = higher value.
Test [14] is described as follows: growth inhibition of BT084 medulloblastoma cells, cell-based, ICGC_MB145, cisplatin and BGB IC40 combos (AID 1671461).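 Further: cells exposed to drugs for 96 hours; 0% = vehicle DMSO and 100% = high DMSO full killing control.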 The settings on record: drug combinations, stronger effect = higher value.
A short description of test [15]: growth inhibition of RCMB18 medulloblastoma cells, cell-based, cisplatin and BGB IC40 combos (AID 1671462).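 Further: cells exposed to compound for four days.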 As to conditions: stronger effect = higher value.
A short description of test [16]: growth inhibition of CRL1545 osteosarcoma cells, cell-based, cisplatin and BGB IC20 combos (AID 1671464).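 Further: cells exposed to compound for 96 hours before readout; 0% = vehicle DMSO and 100% = high DMSO killing control.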 The settings on record: stronger effect = higher value.
Setting [17] is: measured here: combination with BGB IC40, at 0.05 µM.
Where [18] appears, read: measured here: with BGB IC20 combination, at 0.5 µM.
[19] abbreviates: measured here: with cisplatin IC20 combination, at 0.5 µM.
Setting [20] is: measured here: combination with cisplatin, at 0.5 µM.

One may read the inhibition as the drop in the measured response relative to a control, in per cent.

Mitogen-activated protein kinase 7 (Homo sapiens), sequence (Q13164 whole entry, looked up, the tested form may be a part): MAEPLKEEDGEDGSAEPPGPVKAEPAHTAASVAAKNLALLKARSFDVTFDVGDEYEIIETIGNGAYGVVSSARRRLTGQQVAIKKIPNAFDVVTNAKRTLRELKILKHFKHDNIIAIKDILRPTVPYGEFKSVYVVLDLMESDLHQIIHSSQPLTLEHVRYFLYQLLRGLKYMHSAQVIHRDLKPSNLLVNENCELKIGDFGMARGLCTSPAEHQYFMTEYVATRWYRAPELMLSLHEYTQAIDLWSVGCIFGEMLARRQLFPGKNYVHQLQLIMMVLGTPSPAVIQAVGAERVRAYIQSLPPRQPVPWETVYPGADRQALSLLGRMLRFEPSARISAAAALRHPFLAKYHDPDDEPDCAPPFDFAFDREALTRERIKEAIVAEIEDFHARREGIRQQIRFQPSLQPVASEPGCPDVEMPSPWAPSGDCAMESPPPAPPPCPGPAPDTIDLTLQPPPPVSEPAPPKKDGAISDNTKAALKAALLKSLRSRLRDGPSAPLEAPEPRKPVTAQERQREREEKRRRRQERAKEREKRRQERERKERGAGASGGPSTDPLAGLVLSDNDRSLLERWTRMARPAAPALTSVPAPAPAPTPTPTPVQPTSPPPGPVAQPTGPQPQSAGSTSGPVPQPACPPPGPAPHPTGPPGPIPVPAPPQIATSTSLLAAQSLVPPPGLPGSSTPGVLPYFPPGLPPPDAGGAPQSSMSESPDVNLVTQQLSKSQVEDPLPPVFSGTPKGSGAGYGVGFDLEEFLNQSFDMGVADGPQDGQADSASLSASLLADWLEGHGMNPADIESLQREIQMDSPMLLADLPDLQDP

With `CC(C)(C)NC[C@@H](O)COc1nsnc1N1CCOCC1`, the rescue above control in [1] is -14.1. The inhibition of aggregation in [2] is -23.4%. For the same molecule, in [3], the glutamate uptake change amounted to 14.7%. This molecule also yielded an inclusion score in [4] of 2. Further, the aggregation suppression score in test [5] came to 1.29.

For `CC1=C2C(=CO[C@H](C)[C@H]2C)C(=O)C(C(=O)O)=C1O`, the inhibition of aggregation in test [2] was 68.3%. The glutamate uptake change in test [3] is 33.3%. This molecule gave an inclusion score in [4] of 2. This molecule showed an aggregation suppression score in test [5] of 0.187. In addition, the luciferase signal in test [6] is 52 AU (inactive).

Take `CCCC(=O)Nc1ncnc2c1ncn2C1O[C@@H]2COP(=O)(O)O[C@H]2[C@H]1OC(=O)CCC` (some centres not stated): the rescue above control in test [1] is 1.51. Also, the inhibition of aggregation in [2] turned out to be 77.8%. The glutamate uptake change in test [3] stood at 4.01%. Further, the inclusion score in test [4] is 2. In addition, in [5], the aggregation suppression score came out at 1.79.

`CC(=O)[C@@]1(O)CCC2C3C=C(Cl)C4=CC(=O)[C@@H]5CC5[C@]4(C)C3CC[C@@]21C` (some centres not stated) displayed a rescue above control in test [1] of 12.8. In addition, the inhibition of aggregation in test [2] was determined as 9.8%. Also, the glutamate uptake change in test [3] is -5.81%. The molecule also showed an inclusion score in test [4] of 2. The aggregation suppression score in [5] turned out to be 0.681.

For `COc1ccc(-c2cc(=O)c3c(O)cc(O[C@@H]4O[C@H](CO[C@H]5O[C@H](C)[C@@H](O)[C@H](O)[C@@H]5O)[C@@H](O)[C@H](O)[C@H]4O)cc3o2)cc1O`, the rescue above control in test [1] is -9.51. For the same molecule, the inhibition of aggregation in test [2] amounted to 75%. The glutamate uptake change in test [3] was determined as 6.61%. The molecule also returned an inclusion score in test [4] of 2. The same molecule gave an aggregation suppression score in test [5] of 1.82.

Regarding `CC[C@H](C)C(=O)O[C@H]1CCC=C2C=C[C@H](C)C(CCC3C[C@@H](O)CC(=O)O3)[C@H]21` (some centres not stated), the rescue above control in [1] was -3.11. For the same molecule, in test [2], the inhibition of aggregation was found to be 31.8%. In [3], the glutamate uptake change stood at 12.1%. Also, in test [5], the aggregation suppression score was 0.746.

Consider `Nc1ccn(C2O[C@H](CO)[C@@H](O)[C@H]2O)c(=O)n1` (some centres not stated), for which the rescue above control in [1] is -6.6. Besides, the inhibition of aggregation in test [2] stood at 63.9%. Also, the glutamate uptake change in test [3] amounted to 6.93%. The molecule also came in with an inclusion score in [4] of 2. The aggregation suppression score in [5] was found to be 1.06.

Molecule `C1CCN2C[C@H]3C[C@H](CN4CCCC[C@@H]34)[C@H]2C1` came in with a rescue above control in test [1] of -2.03. Besides, the inhibition of aggregation in test [2] was 26.9%. Also, the glutamate uptake change in test [3] is 8.14%. Also, in test [4], the inclusion score worked out at 2. Besides, the aggregation suppression score in test [5] came out at 1.49.

On to `COC(=O)C(N)CS` (configuration not stated), for which the rescue above control in test [1] is -5.25. Also, the inhibition of aggregation in test [2] worked out at 74.2%. Also, the glutamate uptake change in [3] is 10.6%. Moreover, the inclusion score in [4] amounted to 2. In test [5], this molecule returned an aggregation suppression score of 1.19.

Turning to `NC[C@H]1O[C@H](O[C@H]2C(O[C@@H]3O[C@H](CO)[C@@H](O)[C@H]3O)[C@@H](O)[C@H](N)C[C@@H]2N)[C@H](N)[C@@H](O)[C@@H]1O` (some centres not stated), the rescue above control in test [1] is -3.87. Further, the inhibition of aggregation in [2] came to 51%. Further, the glutamate uptake change in test [3] was -16.8%. The same molecule returned an inclusion score in test [4] of 2. This molecule also came in with an aggregation suppression score in [5] of 0.969.

`O=c1cc(-c2cccc3c2Sc2ccccc2S3)oc(N2CCOCC2)c1`: the inhibition in [7] (at 0.5 µM, stronger effect = higher value) is 81.3% (active); in test [7] (measured here: combination with BGB IC20, at 0.005 µM) it was -22.8%; in test [7] (measured here: combination with BGB IC40, at 0.005 µM) it was -15.3%; in test [7] (setting [17]), -27.2%; in test [7] (measured here: combination with cisplatin, at 0.5 µM, stronger effect = higher value), 108%; in test [7] (measured here: combination with cisplatin, at 5 µM, stronger effect = higher value), -58.3%. Also, the inhibition in test [8] (BGB combo, at 5 µM) is -23.9%; in test [8] (at 0.5 µM) it was -20.7% (inactive); in [8] (cisplatin combo, at 5 µM), -6.5%; in [8] (setting [18]) it was -21.1%; in test [8] (setting [19]), -8.71%; in test [8] (single agent, at 5 µM), -26.1%. In addition, the inhibition in test [9] (BGB IC20 combo, at 0.005 µM) is -0.749%; in test [9] (BGB IC40 combo, at 0.005 µM), -24.9%; in test [9] (BGB IC40 combo, at 0.05 µM) it was 11.6%; in test [9] (at 0.5 µM), -26.5% (inactive); in test [9] (cisplatin combo, at 0.05 µM), 9.17%; in test [9] (cisplatin combo, at 0.5 µM) it was -36.8%. Besides, the inhibition was -31.3% in test [9] (cisplatin combo, at 5 µM); -22.7% in [9] (measured here: 5 uM single agent, at 5 µM); -10.6% (inactive) in test [10] (at 0.5 µM); -24.7% in test [10] (setting [17]); 9.6% in test [10] (setting [20]); -31.9% in test [10] (measured here: combination with cisplatin, at 5 µM). For the same molecule, the inhibition in test [11] (at 0.5 µM) was -13.7% (inactive); in [11] (measured here: with BGB IC20, at 0.5 µM) it was -13.9%; in [11] (measured here: with BGB IC20, at 5 µM), -31%; in test [11] (measured here: with cisplatin IC20, at 0.5 µM) it was -8.83%; in test [11] (measured here: with cisplatin IC20, at 5 µM) it was -19.5%; in test [11] (single agent, at 5 µM) it was -17.7%. In addition, the inhibition was -29.5% (inactive) in test [12] (at 0.5 µM); -49.7% in test [12] (measured here: combination with BGB at IC20, at 0.5 µM); -36.1% in test [12] (measured here: combination with cisplatin at IC20, at 0.5 µM); -26.6% (inactive) in [13] (at 0.5 µM); -22.1% in [13] (measured here: BGB combination, at 0.5 µM); -25.2% in test [13] (measured here: BGB combination, at 5 µM). The inhibition in test [13] (measured here: cisplatin combination, at 0.5 µM) was -36.1%; in test [13] (measured here: cisplatin combination, at 5 µM), -24.3%; in test [14] (at 0.5 µM), -24.9% (inactive); in test [14] (cisplatin combination, at 0.5 µM), -8.73%; in [14] (cisplatin combination, at 5 µM) it was -21.4%; in test [14] (measured here: BGB IC40 combination 0.05 uM, at 0.05 µM), -12.1%. Further, the inhibition in test [14] (single agent, at 5 µM) was -39.1%; in test [15] (at 0.5 µM), -11.1% (inactive); in test [15] (cisplatin combo, at 5 µM), 5.15%; in [15] (measured here: BGB IC40 combination, at 0.05 µM) it was -26.8%; in test [15] (setting [20]), -2.95%; in [15] (single agent, at 5 µM), -8.05%. Moreover, the inhibition in [16] (at 0.5 µM) was -32.7% (inactive); in test [16] (setting [18]), -8.28%; in test [16] (setting [19]), -48.2%; in test [16] (single agent, at 0.05 µM), -20.3%; in [16] (single agent, at 5 µM) it was -31.2%.
